# ± gives the standard deviation of the averaged measurements.
# Tests used:
# Experiment in all cases: cell viability (% of vehicle); higher = less cytotoxic
# [1] = system: HCI01 (cells of a triple-negative basal-like breast cancer xenograft); conditions: 10 µM; 72 h
# [2] = system: HCI03 (cells of an ER-positive luminal breast cancer xenograft); conditions: 10 µM; 72 h
# [3] = system: HCI09 (cells of a triple-negative luminal androgen receptor type breast cancer xenograft); conditions: 10 µM; 72 h
# [4] = system: HCI11 (cells of an ER-positive luminal breast cancer xenograft); conditions: 10 µM; 72 h
# [5] = system: HCI13 (cells of an ER-positive luminal breast cancer xenograft); conditions: 10 µM; 72 h
# [6] = system: HCI16 (cells of a triple-negative basal-like breast cancer xenograft); conditions: 10 µM; 72 h
# [7] = system: UCD52 (cells of a triple-negative basal-like breast cancer xenograft); conditions: 10 µM; 72 h
# [8] = system: WHIM2 (cells of a triple-negative basal-like breast cancer xenograft); conditions: 10 µM; 72 h
# [9] = system: UCD52; conditions: 1 µM; 72 h
# [10] = system: WHIM2; conditions: 1 µM; 72 h
# [11] = system: WHIM30 (cells of a triple-negative basal-like breast cancer xenograft); conditions: 1 µM; 72 h
# [12] = system: WHIM30; conditions: 10 µM; 72 h
# [13] = system: HCI01; conditions: 1 µM; 72 h
Compound,cell viability [1],cell viability [2],cell viability [3],cell viability [4],cell viability [5],cell viability [6],cell viability [7],cell viability [8],cell viability [9],cell viability [10],cell viability [11],cell viability [12],cell viability [13]
O=c1[nH]cc(F)c(=O)[nH]1 [Fluorouracil (Adrucil)],136 ± 18,112,75.1 ± 7.2,167,81.1 ± 6,151,139.3 ± 0.23,106 ± 20,–,–,–,–,–
CCC1(c2ccccc2)C(=O)NCNC1=O [Primidone],78.1 ± 54,162,105 ± 2.9,90.6,134.7 ± 0.7,121,85.1 ± 8.9,100 ± 33,–,–,–,–,–
CC(C)(C)C(=O)OCOP(=O)(COCCn1cnc2c(N)ncnc21)OCOC(=O)C(C)(C)C [Adefovir Dipivoxil],109 ± 43,148,62.7 ± 38,105,43.6 ± 9.2,129,101 ± 9.6,50.6 ± 3.7,–,–,–,–,–
NC(=O)c1cnccn1 [Pyrazinamide],66.5 ± 42,126,90.8 ± 15,93.8,99.7 ± 1.4,98.9,85.8 ± 0.98,90.2 ± 30,–,–,–,–,–
COc1ccc2cc(CCC(C)=O)ccc2c1 [Nabumetone],170 ± 32,172,200 ± 62,141,199 ± 10,136,151 ± 25,117 ± 11,–,–,–,–,–
Cc1c(OCC(F)(F)F)ccnc1CS(=O)c1nc2ccccc2[n-]1.[Na+] (configuration not stated) [Lansoprazole sodium],181 ± 1.4,145,124 ± 9,163,135 ± 5.7,152,138.2 ± 0.31,143 ± 9.9,–,–,–,–,–
CCOC(=O)c1c(C)n(C)c2ccc(O)cc12 [Mecarbinate],72.1 ± 43,152,111 ± 4.2,90.9,135 ± 14,115,87.3 ± 3.8,99.6 ± 22,–,–,–,–,–
CCCNC(C)C(=O)Nc1ccccc1C (configuration not stated) [Prilocaine],77.2 ± 50,145,102 ± 1.6,92,119.7 ± 0.81,108,79.7 ± 1.1,98.7 ± 19,–,–,–,–,–
CC(=O)C1(O)Cc2c(O)c3c(c(O)c2C(OC2CC(N)C(O)C(C)O2)C1)C(=O)c1ccccc1C3=O.Cl (configuration not stated) [Idarubicin HCl],37.5 ± 5.3,67.6,28.4 ± 1.2,27.8,47.1 ± 3.2,32.1,31.4 ± 6.4,29.3 ± 9.9,32.5,28.8,41.2,44.7 ± 14,–
COc1cccc2c1C(=O)c1c(O)c3c(c(O)c1C2=O)CC(O)(C(=O)CO)CC3OC1CC(N)C(O)C(C)O1.Cl (configuration not stated) [Epirubicin HCl],56.2 ± 19,–,26.2 ± 13,50.5,–,35.4,22.7 ± 4,29.1 ± 15,35.9,22.2,46.4,50.8 ± 12,105
CCN(CC)C(=O)C1(c2ccccc2)CC1CN.Cl (configuration not stated) [Milnacipran HCl],68.6 ± 44,137,96.4 ± 9.2,98.1,127 ± 14,105,86.4 ± 1.7,93.8 ± 47,–,–,–,–,–
COc1cc(Cc2cnc(N)nc2N)cc(OC)c1OC [Trimethoprim],78.3 ± 37,144,91.1 ± 7.9,93,117 ± 22,120,95.4 ± 7.4,118 ± 7.3,–,–,–,–,–
NC(=O)c1ncn(C2OC(CO)C(O)C2O)n1 (configuration not stated) [Ribavirin],72.7 ± 49,148,92.7 ± 2.2,93.7,118 ± 9.9,110,96.4 ± 6.9,99.1 ± 46,–,–,–,–,–
CCc1cnn2c(NCc3ccc[n+]([O-])c3)cc(N3CCCCC3CCO)nc12 (configuration not stated),38.1 ± 3.4,–,62.5 ± 35,72.6,–,92.9,42.1 ± 6.4,48.7 ± 12,29.2,38.1,34.9,66.2 ± 6.1,46.8
CS(=O)(=O)CCNCc1ccc(-c2ccc3ncnc(Nc4ccc(OCc5cccc(F)c5)c(Cl)c4)c3c2)o1 [Lapatinib],112 ± 63,45.4,39.3 ± 17,98.8,42.2 ± 0.47,168,51.2 ± 3.6,40.7 ± 5.3,–,–,–,–,–
CC1=C(CC(=O)O)c2cc(F)ccc2C1=Cc1ccc(S(C)=O)cc1 (configuration not stated) [Sulindac],92.1 ± 23,89.2,81.5 ± 4.2,76.2,108 ± 0.55,119,97.3 ± 3.1,88.7 ± 6.6,–,–,–,104 ± 13,–
CCCc1cc(=O)[nH]c(=S)[nH]1 [Propylthiouracil],70.4 ± 44,153,100 ± 12,97.8,143 ± 30,120,91.2 ± 3.8,100 ± 38,–,–,–,–,–
Cc1cc2c(s1)=Nc1ccccc1NC=2N1CCN(C)CC1 [Olanzapine],90.18 ± 0.87,107,105 ± 2.8,88.7,88.6 ± 14,112,87.7 ± 4.5,90.9 ± 8.5,–,–,–,107 ± 16,–
O=C(O)c1ccccc1O [Salicylic acid],106 ± 7.3,114,138 ± 62,116,99.1 ± 7,98.3,120 ± 16,95.1 ± 13,–,–,–,118 ± 23,–
CCCSc1ccc2nc(NC(=O)OC)[nH]c2c1 [Albendazole],166 ± 38,131,172 ± 35,93.6,127 ± 10,160,95.4 ± 25,123 ± 28,–,–,–,–,–
O=C(c1cc(Cc2n[nH]c(=O)c3ccccc23)ccc1F)N1CCN(C(=O)C2CC2)CC1,166 ± 50,112,72.2 ± 9.9,129,103 ± 5.2,166,117 ± 16,105 ± 6.3,–,–,–,–,–
OCCN(CCO)c1nc(N2CCCCC2)c2nc(N(CCO)CCO)nc(N3CCCCC3)c2n1 [Dipyridamole],90.2 ± 14,116,87.4 ± 23,105,96.2 ± 6.1,150,89.6 ± 3.4,112 ± 34,–,–,–,142 ± 12,–
Cc1nc(C(=O)NCC(=O)O)c(O)c2ccc(Oc3ccccc3)cc12,122 ± 2.7,189,88.7 ± 11,140,113 ± 4.4,88.2,107 ± 14,160 ± 8.2,–,–,–,116 ± 14,–
Cl.Clc1ccc2nsnc2c1NC1=NCCN1 [Tizanidine HCl],115 ± 7.6,125,95.5 ± 43,102,125 ± 25,100,84.3 ± 0.65,88.3 ± 14,–,–,–,117 ± 20,–
CCCCCCCCCCCCCCCCO [1-Hexadecanol],108 ± 3.9,95.9,97.8 ± 12,95.2,107 ± 84,109,67.1 ± 5.9,94.2 ± 11,–,–,–,84.7 ± 8.4,–
OCC(CO)NC1CC(O)(CO)C(O)C(O)C1O (configuration not stated) [Voglibose],106 ± 13,109,93 ± 17,89.1,58.7 ± 0.94,129,80.3 ± 5.1,117 ± 27,–,–,–,110 ± 8.8,–
Clc1ccc(C(Cn2ccnc2)OCc2csc3c(Cl)cccc23)c(Cl)c1.O=[N+]([O-])O (configuration not stated) [Sertaconazole nitrate],113 ± 34,85.1,53.6 ± 39,103,44.6 ± 5.4,103,107 ± 58,150 ± 36,–,–,–,123 ± 12,–
O=C(O)c1ccccc1 [Benzoic Acid],143 ± 20,95.6,109 ± 25,104,70.3 ± 10,124,110 ± 8,127 ± 7.8,–,–,–,111 ± 15,–
CC1C(NC(=O)C(=NOC(C)(C)C(=O)O)c2csc(N)n2)C(=O)N1S(=O)(=O)O (configuration not stated) [Aztreonam],104 ± 4.2,113,96.5 ± 6.8,109,118 ± 15,114,95.9 ± 3,84.4 ± 8.5,–,–,–,123 ± 30,–
Cc1ccc(-c2cc(C(F)(F)F)nn2-c2ccc(S(N)(=O)=O)cc2)cc1 [Celecoxib],139 ± 24,110,94.7 ± 7.4,94.4,94 ± 2.9,112,70.1 ± 3.8,93.3 ± 12,–,–,–,100.5 ± 1,–

# Source: the supplement of paper PMC6992640
